Measured values as given in PubChem BioAssay (Tox21).
Where “and” joins values, the source holds several entries; their conditions need not be identical. Identical values can stand only once. Results filed as inconclusive are left out. A structure can be active in one record and inactive in another. Calls of active or inactive are those of the source. Unless noted, the call rests on the fitted dose curve; in most records, active means well fitted curve in the direction sought with a large enough effect in the repeat runs; inconclusive means weak or mixed curves; inactive means no such curve, though single readings can be large; an effect the other way counts as inactive or inconclusive.

Columns and labels:
[1] = qHTS assay to identify small molecule agonists of H2AX - cell viability counter screen (AID 1224847; calls by dose curve; further: nearly all actives have a fitted effect of over 30% in size; further: potency means the concentration at half of the fitted maximal effect)
Outline: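 Viability of CHO-K1 (wild type) cells after 3 hr compound exposure was measured by CellTiter-Glo luminescence.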

[2] = qHTS RealTime-Glo MT Cell Viability Assay in HepG2 cells - 24 hour (AID 1224867); further: nearly all actives have a fitted effect of over 50% in size; further: potency means the concentration at half of the fitted maximal effect
Outline: (§1)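 Luminescence read-out: viable HepG2 cells reduce a prosubstrate to a NanoLuc substrate, giving a signal proportional to live cell number. Reads taken at 0, 8, 16, 24, 32 and 40 h of compound exposure at 37 C.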

[3] = qHTS RealTime-Glo MT Cell Viability Assay in HEK293 cells - 32 hour (AID 1224868); further: nearly all actives have a fitted effect of over 50% in size; further: potency means the concentration at half of the fitted maximal effect
Outline: (§2)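 Nonlytic real-time viability readout: viable cells convert prosubstrate to NanoLuc substrate, giving luminescence proportional to live cell number. HEK293, 600 cells/well, compound added after 5 h, continuous culture at 37 C.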

[4] = A CellTox Green Cytotoxicity Assay to monitor cytotoxicity in HEK293 cells - 0 hour (AID 1224869); further: nearly all actives have a fitted effect of over 50% in size
Outline: (§3)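 Dead-cell fluorescence measured kinetically: asymmetric cyanine dye, HEK293, 600 cells/well, 5 h settle, 23 nL cpd/DMSO, 37 C, reads 0–40 h every 8 h.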

[5] = A CellTox Green Cytotoxicity Assay to monitor cytotoxicity in HEK293 cells - 40 hour (AID 1224871); further: nearly all actives have a fitted effect of over 45% in size; further: potency means the concentration at half of the fitted maximal effect
Outline: as §3

[6] = qHTS RealTime-Glo MT Cell Viability Assay in HEK293 cells - 16 hour (AID 1224872); further: nearly all actives have a fitted effect of over 50% in size; further: potency means the concentration at half of the fitted maximal effect
Outline: as §2

[7] = qHTS RealTime-Glo MT Cell Viability Assay in HepG2 cells - 8 hour (AID 1224873); further: nearly all actives have a fitted effect of over 55% in size; further: potency means the concentration at half of the fitted maximal effect
Outline: (§4)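 Real-time viability: cells seeded at 600 per well together with NanoLuc and cell-permeant prosubstrate, compounds added after 5 h incubation. Luminescence tracked at 0, 8, 16, 24, 32 and 40 h of exposure.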

[8] = qHTS RealTime-Glo MT Cell Viability Assay in HEK293 cells - 40 hour (AID 1224874); conditions: RealTime-Glo luminescence; max response: stronger effect = lower value; further: nearly all actives have a fitted effect of over 50% in size; further: potency means the concentration at half of the fitted maximal effect
Outline: (§5)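 600 HEK293 cells per well, dispensed already mixed with RealTime-Glo MT reagents. Compound dosing came 5 h later. The same wells were read for luminescence at 0, 8, 16, 24, 32 and 40 h of exposure at 37 C.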

[9] = A CellTox Green Cytotoxicity Assay to monitor cytotoxicity in HEK293 cells - 24 hour (AID 1224875); further: nearly all actives have a fitted effect of over 45% in size; further: potency means the concentration at half of the fitted maximal effect
Outline: as §3

[10] = A CellTox Green Cytotoxicity Assay to monitor cytotoxicity in HepG2 cells - 16 hour (AID 1224876); further: nearly all actives have a fitted effect of over 45% in size; further: potency means the concentration at half of the fitted maximal effect
Outline: (§6)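 First, HepG2 cells (600/well) mixed with reagent were plated; second, after 5 h at 37 C they received compounds via pintool; third, fluorescence was measured at 0 h through 40 h at 8 h intervals.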

[11] = qHTS RealTime-Glo MT Cell Viability Assay in HepG2 cells - 32 hour (AID 1224877); further: nearly all actives have a fitted effect of over 55% in size; further: potency means the concentration at half of the fitted maximal effect
Outline: as §1

[12] = A CellTox Green Cytotoxicity Assay to monitor cytotoxicity in HepG2 cells - 24 hour (AID 1224878); further: nearly all actives have a fitted effect of over 45% in size; further: potency means the concentration at half of the fitted maximal effect
Outline: as §6

[13] = A CellTox Green Cytotoxicity Assay to monitor cytotoxicity in HepG2 cells - 40 hour (AID 1224879); further: nearly all actives have a fitted effect of over 40% in size; further: potency means the concentration at half of the fitted maximal effect
Outline: as §6

[14] = qHTS RealTime-Glo MT Cell Viability Assay in HEK293 cells - 0 hour (AID 1224880); further: nearly all actives have a fitted effect of over 45% in size; further: potency means the concentration at half of the fitted maximal effect
Outline: as §5

[15] = A CellTox Green Cytotoxicity Assay to monitor cytotoxicity in HEK293 cells - 32 hour (AID 1224881); further: nearly all actives have a fitted effect of over 40% in size; further: potency means the concentration at half of the fitted maximal effect
Outline: as §3

[16] = qHTS assay to identify small molecule agonists of the hypoxia (HIF-1) signaling pathway (AID 1224846; active means well fitted activation curve with a large enough effect in the signal ratio in the repeat runs, not every such curve was filed as active; the % refers to the signal ratio)
Outline: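 Agonist mode reporter screen. ME-180 cells stably expressing bla under HRE control received test compounds in DMSO for 17 hrs (37C, 5% CO2), and beta-lactamase activity was then detected with the CCF4-AM FRET substrate.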

[17] = qHTS RealTime-Glo MT Cell Viability Assay in HepG2 cells - 40 hour (AID 1224870); further: nearly all actives have a fitted effect of over 50% in size; further: potency means the concentration at half of the fitted maximal effect
Outline: as §4

[18] = qHTS assay to identify small molecule antagonists of the estrogen related receptor (ERR) signaling pathway from Tox21 library (AID 1224848); further: nearly all actives have a fitted effect of over 50% in size; further: potency means the concentration at half of the fitted maximal effect
Outline: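 ERR cell line, 2,000 cells/well. 6 h settle, then compound (DMSO) added; 18 h at 37 C; ONE-Glo luminescence after 30 min RT.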

[19] = qHTS assay to identify small molecule agonists of the estrogen related receptor (ERR) signaling pathway from Tox21 library (AID 1224849; calls by dose curve; further: nearly all actives have a fitted effect of over 15% in size); conditions: ERR reporter cell line, ONE-Glo luciferase, 18 h; at 92.4 µM (top of the series)
Outline: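 Quantitative HTS in agonist format: NTP ERR cell line, compounds transferred in DMSO after 6 h plating, 18 h incubation at 37 C, ONE-Glo luminescence endpoint.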
On the % scale 0 is the no-effect control and ±100 the full control effect.

NN=C(N)N
inactive: Potency [1] | Potency [2] | Potency [3] | Potency [4] | Potency [5] | Potency [6] | Potency [7] | max response [8] -2.73% and -1.15% | Potency [9] | Potency [10] | Potency [11] | Potency [12] | Potency [13] | Potency [14] | Potency [15]

Clc1ccccc1-c1nnc(-c2ccccc2Cl)nn1
inactive: outcome [16] | Potency [2] | Potency [4] | Potency [17] | Potency [5] | Potency [6] | Potency [7] | Potency [9] | Potency [10] | Potency [11] | Potency [12] | Potency [13] | Potency [14]
active: Potency [1] 100 µM

O=C1C(Cl)=C(Cl)C(=O)c2ccccc21
24.4 µM (active) and inactive: Potency [18]
inactive: activity change, positive = activation [19] -82.7% and -46.9% | Potency [4]
active: Potency [1] 22.6 µM and 14.2 µM | Potency [2] 24.6 µM and 11 µM | Potency [3] 6.19 µM and 7.76 µM | Potency [5] 3.9 µM and 4.9 µM | Potency [6] 6.19 µM and 9.77 µM | Potency [7] 21.9 µM and 6.92 µM | Potency [9] 3.9 µM and 6.92 µM | Potency [10] 12.3 µM and 4.9 µM | Potency [11] 31 µM and 12.3 µM | Potency [12] 12.3 µM and 3.89 µM | Potency [13] 17.4 µM and 4.36 µM | Potency [14] 5.51 µM | Potency [15] 6.19 µM and 6.17 µM

O=[N+]([O-])c1ccc(Cl)c([N+](=O)[O-])c1
active: Potency [1] 102 µM | Potency [18] 24.7 µM and 24.3 µM | Potency [2] 35.2 µM and 17.4 µM | Potency [3] 9.92 µM and 12.3 µM | Potency [17] 35.2 µM and 17.4 µM | Potency [5] 14 µM and 19.5 µM | Potency [6] 11.1 µM and 12.3 µM | Potency [7] 24.9 µM and 15.5 µM | Potency [9] 39.5 µM | Potency [10] 39.5 µM and 54.9 µM | Potency [12] 35.2 µM and 49 µM | Potency [13] 39.5 µM and 24.5 µM | Potency [15] 19.8 µM and 24.5 µM
inactive: activity change, positive = activation [19] -81.7% and -78.5% | Potency [4] | Potency [14]

COc1ccc(CO)cc1
inactive: outcome [16] | Potency [1] | Potency [2] | Potency [4] | Potency [5] | Potency [6] | Potency [7] | Potency [9] | Potency [10] | Potency [12] | Potency [13] | Potency [14]

N#Cc1c(Cl)c(Cl)c(Cl)c(C#N)c1Cl
active: Potency [1] 55.6 µM | Potency [2] 21.5 µM and 4.9 µM | Potency [3] 1.7 µM and 1.23 µM | Potency [5] 6.79 µM and 5.49 µM | Potency [6] 3.4 µM and 1.55 µM | Potency [7] 42.8 µM and 11 µM | Potency [8] 1.7 µM and 1.1 µM | Potency [9] 12.1 µM and 9.77 µM | Potency [10] 24.1 µM and 6.92 µM | Potency [11] 19.1 µM and 3.89 µM | Potency [12] 24.1 µM and 3.09 µM | Potency [13] 19.1 µM and 2.45 µM
inactive: Potency [4] | Potency [14]

CC(C)Nc1ccc(Nc2ccccc2)cc1
inactive and 49 µM (active): Potency [10]
inactive: activity change, positive = activation [19] -81.7% and -69.9% | Potency [4]
active: Potency [1] 50.3 µM and 89.8 µM | Potency [18] 15.3 µM and 48.6 µM | Potency [2] 54.7 µM and 49 µM | Potency [3] 17.3 µM and 19.5 µM | Potency [5] 48.8 µM and 49 µM | Potency [6] 17.3 µM and 19.5 µM | Potency [7] 48.8 µM and 38.9 µM | Potency [8] 17.3 µM and 17.4 µM | Potency [9] 48.8 µM and 54.9 µM | Potency [11] 54.7 µM | Potency [12] 43.6 µM | Potency [13] 43.6 µM | Potency [14] 7.73 µM and 19.5 µM

CC(C)(C#N)N=NC(C)(C)C#N
inactive: outcome [16] | Potency [1] | Potency [2] | Potency [4] | Potency [17] | Potency [5] | Potency [6] | Potency [7] | Potency [9] | Potency [10] | Potency [11] | Potency [12] | Potency [13] | Potency [14] | Potency [15]

CCC[CH2][Sn]([Cl])([CH2]CCC)[CH2]CCC
active: Potency [1] 637 nM and 713 nM | Potency [2] 1.55 µM and 549 nM | Potency [3] 347 nM and 490 nM | Potency [17] 979 nM and 347 nM | Potency [5] 491 nM and 549 nM | Potency [6] 390 nM and 692 nM | Potency [7] 3.47 µM and 1.38 µM | Potency [8] 310 nM and 436 nM | Potency [9] 979 nM and 2.45 µM | Potency [10] 1.74 µM and 1.23 µM | Potency [11] 1.23 µM and 436 nM | Potency [12] 1.38 µM and 2.19 µM | Potency [13] 1.38 µM and 692 nM | Potency [15] 618 nM and 776 nM
inactive: Potency [4] | Potency [14]

CCOC(=O)c1ccccc1N
inactive: outcome [16] | Potency [1] | Potency [2] | Potency [4] | Potency [17] | Potency [5] | Potency [6] | Potency [7] | max response [8] -0.283% and 0.344% | Potency [9] | Potency [14]
inactive and 49 µM (active): Potency [10] | Potency [12]
inactive and 54.9 µM (active): Potency [13]

COc1ccc(O)c(C(C)(C)C)c1
inactive: outcome [16] | Potency [1] | Potency [2] | Potency [4] | Potency [17] | Potency [5] | Potency [6] | Potency [7] | max response [8] -6.92% and 11.9% | Potency [9] | Potency [10] | Potency [11] | Potency [14]

ClC(Cl)(Cl)c1ccccc1
inactive: outcome [16] | Potency [1] | Potency [2] | Potency [3] | Potency [4] | Potency [17] | Potency [5] | Potency [6] | Potency [7] | max response [8] 8.54% and -1.53% | Potency [9] | Potency [10] | Potency [11] | Potency [12] | Potency [13] | Potency [14] | Potency [15]
